This is an account of results in PubChem BioAssay (EPA / NIEHS).

SMILES strings stand for the structures. Records with an inconclusive call do not appear. The source holds several records for some structures; these can differ, active in one and inactive in another. Activity calls are given as the source filed them. The calls were made as follows, unless noted: active = hit-call score of the fitted dose curve at least 0.9, where 1 is the maximum; inconclusive = response in the unintended direction; inactive = score below 0.9.

Assay [1] deals with Bile acid receptor (Homo sapiens) (UniProt Q96RI1). Nature of the assay: ATG_FXR_TRANS: Attagene TRANS-FACTORIAL HepG2 Assay for Farnesoid X Receptor (FXR) (AID 2282979).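 Also: hits raise reporter mRNA above DMSO so AC50 marks FXR activation.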 The note with it: HepG2 Attagene TRANS FXR-GAL4 reporter transcription. Summed up: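 After 24 h chemical treatment of transfected HepG2 cells, GAL4-UAS reporter transcripts driven by an exogenous FXR-GAL4 fusion were measured by RT-PCR and capillary electrophoresis. Increases over DMSO were fitted.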
Sequence of Bile acid receptor (Homo sapiens) (Q96RI1 whole entry, looked up, the tested form may be a part): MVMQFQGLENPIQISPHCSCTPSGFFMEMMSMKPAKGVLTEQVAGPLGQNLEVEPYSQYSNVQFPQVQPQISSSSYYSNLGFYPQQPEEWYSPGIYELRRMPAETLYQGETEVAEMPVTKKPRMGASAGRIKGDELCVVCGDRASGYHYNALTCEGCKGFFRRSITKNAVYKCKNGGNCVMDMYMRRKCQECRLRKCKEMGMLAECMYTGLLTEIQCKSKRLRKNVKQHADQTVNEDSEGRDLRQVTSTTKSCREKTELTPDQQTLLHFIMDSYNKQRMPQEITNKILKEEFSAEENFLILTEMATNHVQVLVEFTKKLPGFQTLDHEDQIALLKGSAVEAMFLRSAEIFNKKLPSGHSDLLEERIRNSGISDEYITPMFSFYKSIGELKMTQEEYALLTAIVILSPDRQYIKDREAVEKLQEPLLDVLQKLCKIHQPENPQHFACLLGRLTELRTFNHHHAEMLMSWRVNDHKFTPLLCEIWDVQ

The target in assay [2] is Estrogen receptor beta (Homo sapiens) (UniProt Q92731). Nature of the assay: OT_ER_ERbERb_0480: Odyssey Thera (OT) 8-hour HEK293T Protein-Complementation Assay for Estrogen Receptor-beta/-beta Homodimer (AID 2283357).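 Also: active means signal gain over DMSO baseline.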 In a few lines: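 Homodimerization of ER-beta LBD measured by protein-fragment complementation in HEK293T; 8 h dosing; fixed, Draq5 counterstain; fluorescence intensity gain over DMSO baseline, positive fitting direction; laser scanning cytometry.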
Sequence of Estrogen receptor beta (Homo sapiens) (Q92731 whole entry, looked up, the tested form may be a part): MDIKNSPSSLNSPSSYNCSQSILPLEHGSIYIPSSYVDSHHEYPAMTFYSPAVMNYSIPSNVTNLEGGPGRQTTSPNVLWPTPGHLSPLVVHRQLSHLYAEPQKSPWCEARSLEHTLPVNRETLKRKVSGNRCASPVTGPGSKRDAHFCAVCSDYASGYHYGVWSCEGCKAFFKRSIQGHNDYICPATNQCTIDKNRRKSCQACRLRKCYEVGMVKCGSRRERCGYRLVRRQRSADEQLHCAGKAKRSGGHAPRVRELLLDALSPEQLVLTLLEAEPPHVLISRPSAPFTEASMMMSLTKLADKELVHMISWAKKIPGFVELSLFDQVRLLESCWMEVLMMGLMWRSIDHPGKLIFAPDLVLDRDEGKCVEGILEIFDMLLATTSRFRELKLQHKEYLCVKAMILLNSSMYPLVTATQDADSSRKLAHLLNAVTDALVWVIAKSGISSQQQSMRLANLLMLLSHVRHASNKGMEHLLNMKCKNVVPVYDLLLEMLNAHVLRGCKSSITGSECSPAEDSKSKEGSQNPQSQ

Assay [3] shares this target. In words: OT_ER_ERbERb_1440: Odyssey Thera (OT) 24-hour HEK293T Protein-Complementation Assay for Estrogen Receptor-beta/-beta Homodimer (AID 2283380).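 Also: scored as signal increase over DMSO baseline for both agonists and antagonists.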 In a few lines: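 HEK293T cells stably expressing ER beta LBD (aa 310-547) homodimer fragment-complementation reporter, dosed 24 h. Cells formaldehyde-fixed, Draq5-stained; gain in nuclear (agonist) or nuclear plus cytoplasmic (antagonist) fluorescence versus DMSO read by laser scanning cytometry.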

Assay [4] addresses Retinoic acid receptor RXR-alpha (Homo sapiens) (UniProt P19793). Nature of the assay: OT_NURR1_NURR1RXRa_0480: Odyssey Thera (OT) 8-hour HEK293T Protein Complementation Assay for Nurr1/retinoid X receptor (RXR) (AID 2283385). Summed up:
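Read-out: fluorescence from protein-fragment complementation between Nurr1 and RXRα in human HEK293T cells, 8 h after dosing. DMSO served as negative control; increased signal counted as activity.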

For assay [5] the target is unchanged. Nature of the assay: OT_NURR1_NURR1RXRa_1440: Odyssey Thera (OT) 24-hour HEK293T Protein Complementation Assay for Nurr1/retinoid X receptor (RXR) (AID 2283386). Summed up: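 Fluorescence PCA read-out; HEK293T; 24 h post-dose; bait/prey fused to reporter fragments; gain-of-signal fit vs DMSO negative control.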
A short description of assay [6]: ACEA_AR_agonist_AUC_viability: ACEA Biosciences xCELLigence Real-Time Cell Analysis on Androgen Receptor Agonism for Viability (AID 2283775).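 As to AC50: viability read 80 hours after compound addition.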 In a few lines: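 Viability endpoint from xCELLigence impedance in 22Rv1 prostate cells at 80 h. Eight-point series, 100 uM maximum final.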
The nature of assay [7]: ACEA_AR_antagonist_AUC_viability: ACEA Biosciences xCELLigence Real-Time Cell Analysis on Androgen Receptor Antagonism for Viability (AID 2283776).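 Also: area under impedance growth curve at 80 h after dosing as viability; hits lower the growth signal relative to DMSO meaning cytotoxicity.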 In a few lines: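 22Rv1 human prostate cancer cells were seeded on electrode plates, monitored overnight, then exposed to eight 1:4 dilutions from 100 uM final. Impedance-based growth kinetics at 80 h gave an AUC viability endpoint normalized to DMSO.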

Assay [8] is described as follows: ATG_ERE_CIS: Attagene CIS-FACTORIAL HepG2 Assay for Estrogen Response Element (ERE) (AID 2282940; active = hit-call score of the fitted dose curve at least 0.9, where 1 is the maximum; inactive = score below 0.9). The note with it: HepG2 ERE cis-reporter, Attagene RNA transcript; actives raise or lower the signal. In a few lines:
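Cells used were human hepatoma HepG2, transfected with multiple reporter transcription units under cis-regulatory promoters. Reporter mRNA, read 24 h post-dosing via fluorescent RT-PCR products on capillary electrophoresis, was fitted bidirectionally relative to DMSO.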

A short description of assay [9]: ATG_GAL4_TRANS: Attagene TRANS-FACTORIAL HepG2 Assay for GAL4 (Internal Marker) (AID 2282976). The note with it: HepG2 Attagene TRANS GAL4 internal marker reporter. Summed up:
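Liver HepG2 line bearing multiplexed GAL4-UAS reporter constructs; 24 h chemical treatment. Transcripts were quantified as fluorescent fragments on capillary electrophoresis after RT-PCR and HpaI cut, with activity fitted upward from DMSO.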

Assay [10] addresses Oxysterols receptor LXR-beta (Homo sapiens) (UniProt P55055). In words: ATG_LXRb_TRANS: Attagene TRANS-FACTORIAL HepG2 Assay for human Liver X Receptor beta (LXRb) (AID 2282981). The following applies: HepG2 Attagene TRANS GAL4-LXRb reporter, mRNA. Summed up: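 Readout: fluorescent reporter mRNA fragments resolved by capillary electrophoresis after RT-PCR. System: transiently transfected human HepG2, exogenous LXRb-Gal4 chimera driving GAL4-UAS reporter, 24 h dosing. Activity fitted upward against DMSO baseline.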

Assay [11] in a line: BSK_3C_TissueFactor: BioMAP Diversity Plus: 3C Assay for Tissue Factor Biomarker Activity (AID 2282997; active = hit-call score of the fitted dose curve at least 0.9, where 1 is the maximum; inactive = score below 0.9). The following applies: BioMAP 3C HUVEC, tissue factor biomarker readout; actives raise or lower the signal. Summed up:
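In this endothelial system, HUVEC are treated for 24 h and Tissue Factor is assessed by ELISA, normalised to DMSO.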

Assay [12] is described as follows: BSK_3C_uPAR: BioMAP Diversity Plus: 3C Assay for Urokinase-type plasminogen activator receptor (uPAR) Biomarker Activity (AID 2282998; active = hit-call score of the fitted dose curve at least 0.9, where 1 is the maximum; inactive = score below 0.9). The following applies: BioMAP 3C HUVEC, uPAR biomarker ELISA; actives raise or lower the signal. Summed up: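 Dose primary human umbilical vein endothelial cells, incubate 24 h, measure cell-surface uPAR by ELISA, then fit the signal in both directions against the DMSO negative control.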
A general note: An ELISA detects its analyte on a solid surface through an enzyme-linked reagent.

Assay [13] can be described thus: BSK_4H_Eotaxin3: BioMAP Diversity Plus: 4H Assay for Eotaxin 3 Biomarker Activity (AID 2283000; active = hit-call score of the fitted dose curve at least 0.9, where 1 is the maximum; inactive = score below 0.9;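 as to outcome: CCL26 protein level quantified by ELISA in parallel with SRB cytotoxicity check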). The note with it: primary human endothelial cells (HUVEC); actives raise or lower the signal. Summed up:
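ELISA quantitation of CCL26 (Eotaxin-3) protein from chemically dosed human vascular endothelial cells at 24 h; increases and decreases both scored relative to DMSO-treated baseline.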

The target in assay [14] is human Thyroid Receptor alpha (THRa1), THRA (gene 7067) (UniProt P10827). In words: ATG_THRa1_TRANS: Attagene TRANS-FACTORIAL HepG2 Assay for human Thyroid Receptor alpha (THRa1) (AID 2283014). Summed up: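 Measured here is mRNA from a GAL4-UAS reporter in transfected HepG2 cells carrying a Gal4-fused receptor, 24 h post-dose. DMSO served as negative control and baseline.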
Sequence of human Thyroid Receptor alpha (THRa1), THRA (gene 7067) (P10827 whole entry, looked up, the tested form may be a part): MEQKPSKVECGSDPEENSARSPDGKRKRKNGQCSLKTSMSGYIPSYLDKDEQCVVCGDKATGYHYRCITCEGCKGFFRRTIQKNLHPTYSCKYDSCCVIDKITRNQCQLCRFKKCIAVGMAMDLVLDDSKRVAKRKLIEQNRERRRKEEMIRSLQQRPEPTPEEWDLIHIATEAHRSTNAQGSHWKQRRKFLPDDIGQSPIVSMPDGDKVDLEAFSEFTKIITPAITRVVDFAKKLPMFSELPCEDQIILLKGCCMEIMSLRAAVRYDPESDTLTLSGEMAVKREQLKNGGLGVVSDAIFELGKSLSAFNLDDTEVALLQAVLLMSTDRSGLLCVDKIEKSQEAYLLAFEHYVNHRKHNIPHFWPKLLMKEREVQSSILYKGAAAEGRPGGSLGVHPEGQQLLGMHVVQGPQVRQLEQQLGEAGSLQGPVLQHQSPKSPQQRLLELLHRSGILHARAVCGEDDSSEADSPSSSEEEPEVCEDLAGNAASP

Read-out in assay [15]: Interleukin-1 alpha (IL1a), IL1A (gene 3552)
In words: BSK_BE3C_IL1a: BioMAP Diversity Plus: BE3C Assay for Interleukin-1 alpha (IL1a) Biomarker Activity (AID 2283016; active = hit-call score of the fitted dose curve at least 0.9, where 1 is the maximum; inactive = score below 0.9). The note with it: primary human bronchial epithelial cells; actives raise or lower the signal. Summed up: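 ELISA read-out of IL-1a from human lung bronchial epithelial primary cells, 24 h post-dose. Gain or loss of signal fitted relative to DMSO negative control.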

Read-out in assay [16]: Monocyte Chemoattractant Protein-1 (MCP1), CCL2 (gene 6347)
In words: BSK_3C_MCP1: BioMAP Diversity Plus: 3C Assay for Monocyte Chemoattractant Protein-1 (MCP1) Biomarker Activity (AID 2283017; active = hit-call score of the fitted dose curve at least 0.9, where 1 is the maximum; inactive = score below 0.9). The note with it: primary human endothelial cells (HUVEC); actives raise or lower the signal. Summed up:
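Using human vascular primary endothelium, researchers measured MCP-1 by ELISA 24 h after treatment, with DMSO serving as negative control for bidirectional fitting.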

Read-out in assay [17]: Interleukin-8 (IL8), CXCL8 (gene 3576)
Nature of the assay: BSK_3C_IL8: BioMAP Diversity Plus: 3C Assay for Interleukin-8 (IL8) Biomarker Activity (AID 2283020; active = hit-call score of the fitted dose curve at least 0.9, where 1 is the maximum; inactive = score below 0.9). The note with it: primary human endothelial cells (HUVEC); actives raise or lower the signal. Summed up: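 HUVEC, 3C stimulation; 24 h compound exposure; IL-8 read by ELISA; gain or loss of signal fitted relative to DMSO control.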

Read-out in assay [18]: Monokine induced gamma interferon (MIG), CXCL9 (gene 4283)
In words: BSK_3C_MIG: BioMAP Diversity Plus: 3C Assay for Monokine induced gamma interferon (MIG) Biomarker Activity (AID 2283021; active = hit-call score of the fitted dose curve at least 0.9, where 1 is the maximum; inactive = score below 0.9;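 as to AC50: MIG protein level measured by immunoassay in the treated endothelial cultures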). The following applies: primary human endothelial cells (HUVEC); actives raise or lower the signal. In a few lines:
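HUVEC, 3C system; 24 h chemical exposure; MIG by ELISA; bidirectional fit vs DMSO baseline.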

In assay [19] the target is Peroxisome proliferator-activated receptor gamma (Homo sapiens) (UniProt P37231). Nature of the assay: OT_PPARg_PPARgSRC1_0480: Odyssey Thera (OT) 8-hour Protein-Complementation Assay for Peroxisome Proliferator-activated Receptor Gamma / SRC-1 Co-activator (AID 2283387).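 Also: nuclear to cytoplasmic split Venus YFP fluorescence ratio reporting PPARg SRC-1 interaction.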 In a few lines:
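HEK293T transiently transfected with PPARg and SRC-1 fused to Venus YFP fragments, compounds 8 h at 37C. Fixed, Draq5-stained cells imaged; nuclear/cytoplasmic 488 nm fluorescence ratio over at least 350 cells per image; gain fitted versus DMSO.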

Assay [20] has the same target. Nature of the assay: OT_PPARg_PPARgSRC1_1440: Odyssey Thera (OT) 24-hour Protein-Complementation Assay for Peroxisome Proliferator-activated Receptor Gamma/ SRC-1 Co-activator (AID 2283388). Summed up:
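Cells carrying the PPARg/SRC-1 fragment-complementation reporter receive compound for 24 hours, are fixed and counterstained with Draq5, then imaged. Increased nuclear relative to cytoplasmic YFP fluorescence above DMSO baseline indicates binding activity.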

Sequence of Peroxisome proliferator-activated receptor gamma (Homo sapiens) (P37231 whole entry, looked up, the tested form may be a part): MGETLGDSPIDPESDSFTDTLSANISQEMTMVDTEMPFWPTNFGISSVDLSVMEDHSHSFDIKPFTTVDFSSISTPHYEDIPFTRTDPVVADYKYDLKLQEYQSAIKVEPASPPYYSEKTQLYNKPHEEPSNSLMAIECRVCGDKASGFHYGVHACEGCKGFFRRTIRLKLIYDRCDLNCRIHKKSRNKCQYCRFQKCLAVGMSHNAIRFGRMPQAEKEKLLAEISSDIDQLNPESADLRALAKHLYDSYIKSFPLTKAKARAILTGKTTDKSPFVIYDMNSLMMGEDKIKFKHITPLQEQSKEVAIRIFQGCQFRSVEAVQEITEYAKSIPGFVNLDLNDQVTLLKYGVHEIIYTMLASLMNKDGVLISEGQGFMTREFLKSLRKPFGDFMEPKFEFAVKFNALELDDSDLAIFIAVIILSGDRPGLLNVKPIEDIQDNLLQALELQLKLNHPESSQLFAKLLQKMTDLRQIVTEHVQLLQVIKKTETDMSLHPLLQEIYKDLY
Sequence of Oxysterols receptor LXR-beta (Homo sapiens) (P55055 whole entry, looked up, the tested form may be a part): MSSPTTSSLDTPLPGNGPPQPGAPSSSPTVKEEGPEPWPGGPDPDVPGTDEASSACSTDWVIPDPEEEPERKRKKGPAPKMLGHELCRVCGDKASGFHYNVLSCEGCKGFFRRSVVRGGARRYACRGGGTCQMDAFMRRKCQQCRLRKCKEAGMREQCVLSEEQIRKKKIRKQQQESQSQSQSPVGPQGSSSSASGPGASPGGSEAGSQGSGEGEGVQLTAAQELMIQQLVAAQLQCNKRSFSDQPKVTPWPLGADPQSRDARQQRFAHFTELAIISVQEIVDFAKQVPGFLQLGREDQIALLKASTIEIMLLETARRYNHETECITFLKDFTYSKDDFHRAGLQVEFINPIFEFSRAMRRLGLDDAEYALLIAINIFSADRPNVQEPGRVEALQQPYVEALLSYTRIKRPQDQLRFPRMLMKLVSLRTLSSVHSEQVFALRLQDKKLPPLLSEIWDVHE
Sequence of Retinoic acid receptor RXR-alpha (Homo sapiens) (P19793 whole entry, looked up, the tested form may be a part): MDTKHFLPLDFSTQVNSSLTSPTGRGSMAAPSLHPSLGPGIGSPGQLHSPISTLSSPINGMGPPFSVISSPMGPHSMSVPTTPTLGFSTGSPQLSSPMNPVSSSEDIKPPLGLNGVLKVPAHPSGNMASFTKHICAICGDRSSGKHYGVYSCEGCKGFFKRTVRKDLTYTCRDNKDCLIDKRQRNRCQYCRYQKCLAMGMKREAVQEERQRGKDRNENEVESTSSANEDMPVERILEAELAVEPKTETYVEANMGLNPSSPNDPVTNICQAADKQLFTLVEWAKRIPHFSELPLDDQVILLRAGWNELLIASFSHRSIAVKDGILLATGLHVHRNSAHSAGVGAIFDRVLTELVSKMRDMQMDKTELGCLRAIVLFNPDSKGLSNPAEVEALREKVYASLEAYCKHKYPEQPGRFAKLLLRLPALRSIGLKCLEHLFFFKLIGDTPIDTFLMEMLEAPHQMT

For `CNC(=N[N+](=O)[O-])NCC1CCOC1` (stereo not given), the result in assay [1], in assay [2], in assay [3], in assay [4], in assay [5] and in [6] was inactive. Besides, the compound was called inactive in assay [7].
For the compound `C[N+](C)(C)CC(=O)[O-]`, in assay [8], the call was inactive.
On to `COc1ccc(CO)cc1`, for which the outcome in assay [9], in assay [1], in assay [10], in assay [11], in [12] and in assay [13] was inactive. Moreover, the outcome in assay [14], in assay [15], in assay [16], in assay [17] and in [18] was inactive.
Consider `CC[N+](=O)[O-]`, for which the call in assay [14], in [2], in assay [3], in [5], in assay [19] and in assay [20] was inactive. Further, the compound was classed as inactive in assay [7].
On to `CCCCCc1cc(O)cc(O)c1`, for which the outcome in assay [1] and in assay [14] was inactive.
As for `COc1ncc(F)c2nc(S(=O)(=O)Nc3c(F)cccc3F)nn12`, the call in assay [8] and in assay [9] was inactive.
As to `Nc1cc(Cl)cc(Cl)c1`, the outcome in assay [10], in [14], in [2], in assay [3], in assay [4] and in assay [5] was inactive. Also, the result in assay [19], in assay [20] and in assay [6] was inactive.
Turning to `O=[N+]([O-])c1cc([N+](=O)[O-])c2ccccc2c1`, the call in assay [10] was inactive.
`ClCCCCCCCl`: in assay [10], the outcome was inactive.
Regarding `O=S(=O)(c1ccccc1)c1ccccc1`, the result in assay [9], in assay [11], in [12], in assay [13], in assay [15] and in [16] was inactive. For the same compound, the result in [17] and in assay [18] was inactive.
The AC50 is the midpoint of the concentration-response curve, whichever way the signal moves. In the case of `O=C(CCl)c1ccccc1`, the call in assay [10], in assay [3], in assay [4], in assay [19] and in assay [20] was inactive. Also, the AC50 in assay [11] was 5.4 µM (active); in assay [12], 6.89 µM (active); in assay [13], 4.98 µM (active); in [14], 55.9 µM (active); in assay [15], 32.6 µM (active); in assay [16], 7.4 µM (active). Besides, the AC50 was 10.9 µM (active) in assay [17]; 9.6 µM (active) in assay [18]; 11.6 µM (active) in [5]; 78.5 µM (active) in [6]; 69.7 µM (active) in assay [7].
On to `CC(C)[C@@H](C(=O)O[C@@H](C#N)c1cccc(Oc2ccccc2)c1)c1ccc(Cl)cc1`, for which the call in assay [9], in [14], in assay [2], in assay [3], in assay [19] and in assay [20] was inactive. Also, the compound was classed as inactive in assay [6] and in [7]. Further, the AC50 in assay [6] is 41.6 µM (active); in assay [7], 50 µM (active).
